Compounds without any hit were thinned out: in the full panel of roughly 83,000, 20% have a hit.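 The test compound was applied at a single concentration to cells in 96-well plates for 48 hours, and percent growth was recorded.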 Active and inactive are the calls of the source. The calls were made as follows: active = growth percent below 10; inactive = the rest.
Tests used:
Assay in all cases: NCI-60 one-dose screen, 48 h (100 = growth as untreated, 0 = no growth, -100 = all killed)
Details in all cases: 10 µM unless noted
NCI-H23 lung = tested on: NCI-H23 lung
NCI-H226 lung = tested on: NCI-H226 lung
NCI-H322M lung = tested on: NCI-H322M lung
HOP-62 NSCLC = tested on: HOP-62 NSCLC
NCI-H460 lung = tested on: NCI-H460 lung
HOP-92 NSCLC = tested on: HOP-92 NSCLC
NCI-H522 lung = tested on: NCI-H522 lung
A549/ATCC NSCLC = tested on: A549/ATCC NSCLC
786-0 renal = tested on: 786-0 renal
COLO 205 colon = tested on: COLO 205 colon
DU-145 prostate = tested on: DU-145 prostate
K-562 leukemia = tested on: K-562 leukemia
MALME-3M melanoma = tested on: MALME-3M melanoma
MDA-MB-231 breast = tested on: MDA-MB-231 breast
RXF 393 renal = tested on: RXF 393 renal
SF-268 CNS = tested on: SF-268 CNS
SF-295 CNS = tested on: SF-295 CNS
SF-539 CNS = tested on: SF-539 CNS
UACC-257 melanoma = tested on: UACC-257 melanoma
M14 melanoma = tested on: M14 melanoma

Measured: growth

COc1cccc(/C=N/NC(=O)c2cnn3c2NC(c2ccccc2)C3)c1Oc1ccccc1 (stereo not given)
inactive: NCI-H23 lung 95.5% | NCI-H226 lung 97.7% | NCI-H322M lung 102% | HOP-62 NSCLC 74.3% | NCI-H460 lung 88% | HOP-92 NSCLC 105% | NCI-H522 lung 54.2% | A549/ATCC NSCLC 73% | 786-0 renal 79.8% | COLO 205 colon 79.6% | DU-145 prostate 89.8% | K-562 leukemia 36% | MALME-3M melanoma 75.3% | MDA-MB-231 breast 90.7% | RXF 393 renal 82.1% | SF-268 CNS 88.3% | SF-295 CNS 63.3% | SF-539 CNS 84% | UACC-257 melanoma 86.3% | M14 melanoma 50.2%

O=S(=O)(NCCNc1nccc(-c2c(-c3cccc(O)c3)nc3occn23)n1)c1ccc(Cl)cc1
inactive: NCI-H23 lung 103% | NCI-H226 lung 109% | NCI-H322M lung 112% | HOP-62 NSCLC 120% | NCI-H460 lung 102% | HOP-92 NSCLC 115% | NCI-H522 lung 98.6% | A549/ATCC NSCLC 101% | 786-0 renal 109% | COLO 205 colon 32.7% | DU-145 prostate 111% | K-562 leukemia 87.8% | MDA-MB-231 breast 86.2% | RXF 393 renal 107% | SF-268 CNS 103% | SF-295 CNS 114% | SF-539 CNS 121% | UACC-257 melanoma 46.9% | M14 melanoma 35.1%
active: MALME-3M melanoma -4.98%

Cc1ccc(-c2[nH][nH]c(=O)c2-c2nc3ccccc3s2)cc1
inactive: NCI-H23 lung 96.2% | NCI-H226 lung 95.1% | NCI-H322M lung 105% | HOP-62 NSCLC 99.2% | NCI-H460 lung 105% | HOP-92 NSCLC 105% | NCI-H522 lung 89.2% | A549/ATCC NSCLC 107% | 786-0 renal 101% | COLO 205 colon 106% | DU-145 prostate 111% | K-562 leukemia 100% | MALME-3M melanoma 96.5% | MDA-MB-231 breast 99.1% | RXF 393 renal 101% | SF-268 CNS 103% | SF-295 CNS 101% | SF-539 CNS 100% | UACC-257 melanoma 104% | M14 melanoma 98.1%

C=C1C(=O)O[C@H]2[C@H]1CC/C(CNC(=O)/C=C/c1cccc(OC)c1)=C\CC[C@@]1(C)O[C@@H]21
inactive: NCI-H23 lung 64.4% | NCI-H226 lung 73.6% | NCI-H322M lung 72.6% | HOP-62 NSCLC 68.7% | NCI-H460 lung 76% | A549/ATCC NSCLC 47.2% | DU-145 prostate 13.2% | SF-268 CNS 48.4% | SF-295 CNS 71.8%
active: HOP-92 NSCLC -31.7% | NCI-H522 lung -69.4% | 786-0 renal -59.2% | COLO 205 colon -56.5% | K-562 leukemia 3.75% | MALME-3M melanoma -45% | MDA-MB-231 breast 7.34% | RXF 393 renal -80.5% | SF-539 CNS -70.5% | UACC-257 melanoma -6.14% | M14 melanoma -36.8%

CCCOc1ccc(/C=N/Nc2cc(C)nc3ccc(Br)cc23)cc1
inactive: NCI-H23 lung 86.9% | NCI-H226 lung 93.3% | NCI-H322M lung 94.5% | HOP-62 NSCLC 92.7% | NCI-H460 lung 70.5% | HOP-92 NSCLC 67.9% | NCI-H522 lung 101% | A549/ATCC NSCLC 94.6% | 786-0 renal 100% | COLO 205 colon 44.8% | DU-145 prostate 86.8% | K-562 leukemia 11.5% | MALME-3M melanoma 112% | MDA-MB-231 breast 92.9% | RXF 393 renal 83.4% | SF-268 CNS 102% | SF-295 CNS 81% | SF-539 CNS 83.9% | UACC-257 melanoma 98.7% | M14 melanoma 80.3%

C#CCNC(=O)c1cccc2c1cc(C)n2-c1nc2c(c(NCc3ccccc3)n1)CCCC2
active: NCI-H23 lung -42.8% | NCI-H226 lung -67.1% | NCI-H322M lung -4.53% | HOP-62 NSCLC -6.14% | NCI-H460 lung -30.8% | HOP-92 NSCLC -61% | NCI-H522 lung -25.8% | A549/ATCC NSCLC -29.5% | 786-0 renal -48.4% | COLO 205 colon -46.4% | DU-145 prostate 5.22% | K-562 leukemia 6.56% | MALME-3M melanoma -59% | MDA-MB-231 breast -69.7% | RXF 393 renal -68.1% | SF-268 CNS -23.6% | SF-295 CNS -68.2% | SF-539 CNS -23.4% | UACC-257 melanoma -30.5% | M14 melanoma -39.2%

N#CC(C#N)=Cc1cc2ccccc2nc1Oc1ccc(C(F)(F)F)cc1
inactive: NCI-H23 lung 81.8% | NCI-H226 lung 77.1% | NCI-H322M lung 99.2% | HOP-62 NSCLC 93.7% | NCI-H460 lung 97.4% | HOP-92 NSCLC 48.7% | NCI-H522 lung 91.8% | A549/ATCC NSCLC 99.5% | 786-0 renal 98.8% | COLO 205 colon 101% | DU-145 prostate 99.1% | K-562 leukemia 64.5% | MALME-3M melanoma 98.8% | MDA-MB-231 breast 84.5% | RXF 393 renal 92.3% | SF-268 CNS 84.4% | SF-295 CNS 92.2% | SF-539 CNS 96.9% | UACC-257 melanoma 106% | M14 melanoma 92.8%

Reference: PubChem BioAssay (NCI)
